# Reference: PubChem BioAssay (NCATS)
# Where “and” joins values, the source holds several entries; their conditions need not be identical. Identical values can stand only once. Inconclusive results are not listed. Calls of active or inactive are those of the source. The call rests on the fitted dose curve; in most records, active means well fitted cell-killing curve with a large enough effect; inconclusive means small, poorly fitted or top-dose-only effect; inactive means flat fitted curve, though single readings scatter.
# Test: Cell Viability - N2a (AID 540); further: nearly all actives have a fitted effect of over 45% in size;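 on activity change, negative = cytotoxicity: plate controls were DMSO alone for no effect and tamoxifen control for full effect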
# Conditions: N2a mouse neuroblastoma cell viability; activity change, negative = cytotoxicity: at 92.2 µM (top of the series)
# Source text: NIH Chemical Genomics Center [NCGC]
# NIH Molecular Libraries Screening Centers Network [MLSCN]
# National Institutes of Environmental Health Sciences [NIEHS]
# National Toxicology Program [NTP]
# We have developed a 1536-well cell-based assay for quantitative high throughput screening (qHTS) against a number of cell lines to determine in vitro cytotoxicity of small molecules. This particular assay uses the N2a cell line which is derived from mouse neuroblastoma.
# NCGC Assay Protocol Summary:
# The CellTiter-Glo luminescent cell viability assay (Promega) is a homogeneous method to measure the number of viable cells in culture. The end point readout of this assay is based on quantitation of intracellular ATP, an indicator of metabolic activity, using the luciferase reaction. Luciferase catalyzes the oxidation of beetle Luciferin to oxyluciferin and light in the presence of ATP. The luminescent signal is proportional to amount of ATP present.
# Using the CellTiter-Glo luminescent cell viability assay, the amount of cellular ATP was measured in the N2a cell line with complete culture medium following compound treatment for 40 hours. The assay was performed in opaque white Kalypsys 1536-well plates. In the screen, tamoxifen and doxorubicin were used as positive controls. Library compounds were measured for their ability to cause acute toxicity in the cell line, as reflected by a decrease in intracellular ATP levels, in a concentration-dependent manner. […] AC50 values were determined from concentration-response data modeled with the standard Hill equation.
# qHTS protocol for CellTiter Glo N2a cellular assay
# [Step] [Parameter] [Value] [Description]
# 1. Reagent; 5 uL; 1500 N2a cells/well
# 2. Time; 5 hr; 37 °C incubation
# 4. Controls; 23 nL; Tamoxifen 0.34 uM to 100 uM & Doxorubicin 0.02 nM to 100 uM
# 5. Time; 40 hr; 37 °C incubation
# 6. Reagent; 5 uL; CellTiter Glo reagent
# 7. Time; 20 min; Room Temperature
# 8. Detection; Luminescence; Viewlux plate reader
# Keywords: cell viability, cytotoxicity, N2a cell line, luminescence, NTPHTS, NTPHTS_NCGC, NIEHS, EPA, DSSTox, MLSMR, MLSCN, NIH Roadmap, qHTS, NCGC
# Potency means the concentration at half of the fitted maximal effect.
SMILES,"activity change, negative = cytotoxicity",Potency
CC12CCC(CC1)C(C)(C)O2,-7.51% (inactive),
Oc1cccc(O)c1,-7.46% (inactive),
O=C1O[C@H]([C@@H](O)CO)C(O)=C1O,3.88% (inactive),
Cc1c(O)cccc1C(=O)N[C@@H](CSc1ccccc1)[C@H](O)CN1C[C@H]2CCCC[C@H]2C[C@H]1C(=O)NC(C)(C)C,-108% (active),
CC1(C)[C@@H]2CC[C@@]1(C)C(=O)C2,2.78% (inactive),
COc1ccccc1O,1.24% (inactive) and 7.3% (inactive) and 7.13% (inactive),
CCCCCCCCCCCCOS(=O)(=O)O,-3.87% (inactive) and -0.403% (inactive),
Cc1cc2nc3c(=O)[nH]c(=O)nc-3n(C[C@H](O)[C@H](O)[C@H](O)CO)c2cc1C,0.316% (inactive),
Nc1ccc(S(=O)(=O)Nc2nccs2)cc1,-2.29% (inactive),
NCCNCCNCCN,-20% (inactive),
Cc1cc(CC(=O)O)n(C)c1C(=O)c1ccc(Cl)cc1,-9.12% (inactive),
NCCNCCNCCNCCN,-2.82% (inactive),
CCCCOC(=O)c1ccc(O)cc1,2.23% (inactive),
NC(=O)N/N=C/c1ccc([N+](=O)[O-])o1,,31.6 µM (active)
[Cl][In]([Cl])[Cl],-0.39% (inactive),
